Assay results: PubChem BioAssay
Calls of active or inactive are those of the source.

Experiments:
[1] = small molecules captured by biotinylated probe aFSTL3 – biochemical, small-molecule microarray, fluorescence 635/667, stem cell growth factor project, primary screen (AID 1064); conditions: higher = more signal;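 further: measures binding of the biotinylated anti-FSTL3 antibody to printed compounds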
[2] = binders from COS7 lysate, DM2A8 probe, primary screen, torsin A project, cell lysate, small-molecule microarray, fluorescence 635/667 (AID 1065); conditions: higher = more signal, COS7 lysate expressing mutant human TOR1A
[3] = small molecules captured by biotinylated probe aFGF2 – biochemical, small-molecule microarray, fluorescence 635/667, stem cell growth factor project, primary screen (AID 1067); conditions: higher = more signal;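 further: measures binding of biotinylated aFGF2 protein to printed compounds on slides; z-score merges feature fluorescence and signal-to-noise across triplicate slides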
[4] = small molecules captured by biotinylated probe aFGF10 – biochemical, small-molecule microarray, fluorescence 635/667, stem cell growth factor project, primary screen (AID 1071); conditions: higher = more signal;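 further: score merges 667 nm spot intensity and signal to noise from triplicate slides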
[5] = target: Neurogenic locus notch homolog protein 2 (Homo sapiens) (UniProt Q04721); assay: small molecules binding Notch2 protein – biochemical, small-molecule microarray, 635 nm fluorescence, stem cell growth factors, primary screen (AID 1073); conditions: higher = more signal
[6] = target: Pro-neuregulin-1, membrane-bound isoform (Homo sapiens) (UniProt Q02297); assay: small molecules binding neuregulin-1 protein – biochemical, small-molecule microarray, fluorescence 635/667, psychiatric disease protein project, primary screen (AID 1075); conditions: NRG1 binding, 635 nm fluorescence, higher = more signal;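 further: score combines 667 nm spot fluorescence with signal to noise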
[7] = tested on: Neuregulin-1 EGF-like domain; assay: small molecules binding NRG1 EGF domain – biochemical, small-molecule microarray, 635 nm fluorescence, primary screen (AID 1081); conditions: higher = more signal;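 further: binding of the protein to compounds printed on small-molecule microarray slides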
[8] = FRG1 expression reporter modulators in myotubes – cell-based, C2C12 myotubes, firefly/Renilla luciferase, luminescence, FRG1 inhibition for FSHD, primary screen (AID 1084); conditions: FRG1 promoter luciferase, higher = more signal, called active from +8 up or from −8 down
[9] = small molecules captured by biotinylated probe aFST – biochemical, small-molecule microarray, fluorescence 635/667, stem cell growth factor project, primary screen (AID 1086); conditions: higher = more signal;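 further: score merges 667 nm fluorescence with signal-to-noise of each printed compound spot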
[10] = binders of probe aHhip on microarray, primary screen, stem cell growth factor project, biochemical, small-molecule microarray, fluorescence 635/667 (AID 1087); conditions: higher = more signal;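 further: score merges spot fluorescence at 667nm with spot signal to noise ratio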

Chain of Pro-neuregulin-1, membrane-bound isoform (Homo sapiens) (Q02297 whole entry, looked up, the tested form may be a part, canonical isoform): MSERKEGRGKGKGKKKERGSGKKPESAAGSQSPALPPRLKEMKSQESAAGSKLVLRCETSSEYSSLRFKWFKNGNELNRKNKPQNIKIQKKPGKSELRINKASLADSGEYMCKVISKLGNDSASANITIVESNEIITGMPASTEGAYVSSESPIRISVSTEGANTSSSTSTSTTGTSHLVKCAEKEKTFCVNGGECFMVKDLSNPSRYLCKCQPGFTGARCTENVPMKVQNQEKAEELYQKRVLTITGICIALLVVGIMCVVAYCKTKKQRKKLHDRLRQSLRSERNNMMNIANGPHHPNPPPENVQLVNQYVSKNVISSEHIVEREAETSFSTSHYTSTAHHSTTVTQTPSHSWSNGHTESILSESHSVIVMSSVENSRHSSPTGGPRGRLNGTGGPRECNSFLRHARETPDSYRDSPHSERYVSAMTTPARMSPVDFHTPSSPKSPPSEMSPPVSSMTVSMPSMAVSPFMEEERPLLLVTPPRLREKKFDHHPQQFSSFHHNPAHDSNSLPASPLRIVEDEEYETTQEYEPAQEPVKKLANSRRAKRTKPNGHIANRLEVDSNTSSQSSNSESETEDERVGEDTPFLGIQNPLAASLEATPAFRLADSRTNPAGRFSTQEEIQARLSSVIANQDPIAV
Chain of Neurogenic locus notch homolog protein 2 (Homo sapiens) (Q04721 whole entry, looked up, canonical isoform): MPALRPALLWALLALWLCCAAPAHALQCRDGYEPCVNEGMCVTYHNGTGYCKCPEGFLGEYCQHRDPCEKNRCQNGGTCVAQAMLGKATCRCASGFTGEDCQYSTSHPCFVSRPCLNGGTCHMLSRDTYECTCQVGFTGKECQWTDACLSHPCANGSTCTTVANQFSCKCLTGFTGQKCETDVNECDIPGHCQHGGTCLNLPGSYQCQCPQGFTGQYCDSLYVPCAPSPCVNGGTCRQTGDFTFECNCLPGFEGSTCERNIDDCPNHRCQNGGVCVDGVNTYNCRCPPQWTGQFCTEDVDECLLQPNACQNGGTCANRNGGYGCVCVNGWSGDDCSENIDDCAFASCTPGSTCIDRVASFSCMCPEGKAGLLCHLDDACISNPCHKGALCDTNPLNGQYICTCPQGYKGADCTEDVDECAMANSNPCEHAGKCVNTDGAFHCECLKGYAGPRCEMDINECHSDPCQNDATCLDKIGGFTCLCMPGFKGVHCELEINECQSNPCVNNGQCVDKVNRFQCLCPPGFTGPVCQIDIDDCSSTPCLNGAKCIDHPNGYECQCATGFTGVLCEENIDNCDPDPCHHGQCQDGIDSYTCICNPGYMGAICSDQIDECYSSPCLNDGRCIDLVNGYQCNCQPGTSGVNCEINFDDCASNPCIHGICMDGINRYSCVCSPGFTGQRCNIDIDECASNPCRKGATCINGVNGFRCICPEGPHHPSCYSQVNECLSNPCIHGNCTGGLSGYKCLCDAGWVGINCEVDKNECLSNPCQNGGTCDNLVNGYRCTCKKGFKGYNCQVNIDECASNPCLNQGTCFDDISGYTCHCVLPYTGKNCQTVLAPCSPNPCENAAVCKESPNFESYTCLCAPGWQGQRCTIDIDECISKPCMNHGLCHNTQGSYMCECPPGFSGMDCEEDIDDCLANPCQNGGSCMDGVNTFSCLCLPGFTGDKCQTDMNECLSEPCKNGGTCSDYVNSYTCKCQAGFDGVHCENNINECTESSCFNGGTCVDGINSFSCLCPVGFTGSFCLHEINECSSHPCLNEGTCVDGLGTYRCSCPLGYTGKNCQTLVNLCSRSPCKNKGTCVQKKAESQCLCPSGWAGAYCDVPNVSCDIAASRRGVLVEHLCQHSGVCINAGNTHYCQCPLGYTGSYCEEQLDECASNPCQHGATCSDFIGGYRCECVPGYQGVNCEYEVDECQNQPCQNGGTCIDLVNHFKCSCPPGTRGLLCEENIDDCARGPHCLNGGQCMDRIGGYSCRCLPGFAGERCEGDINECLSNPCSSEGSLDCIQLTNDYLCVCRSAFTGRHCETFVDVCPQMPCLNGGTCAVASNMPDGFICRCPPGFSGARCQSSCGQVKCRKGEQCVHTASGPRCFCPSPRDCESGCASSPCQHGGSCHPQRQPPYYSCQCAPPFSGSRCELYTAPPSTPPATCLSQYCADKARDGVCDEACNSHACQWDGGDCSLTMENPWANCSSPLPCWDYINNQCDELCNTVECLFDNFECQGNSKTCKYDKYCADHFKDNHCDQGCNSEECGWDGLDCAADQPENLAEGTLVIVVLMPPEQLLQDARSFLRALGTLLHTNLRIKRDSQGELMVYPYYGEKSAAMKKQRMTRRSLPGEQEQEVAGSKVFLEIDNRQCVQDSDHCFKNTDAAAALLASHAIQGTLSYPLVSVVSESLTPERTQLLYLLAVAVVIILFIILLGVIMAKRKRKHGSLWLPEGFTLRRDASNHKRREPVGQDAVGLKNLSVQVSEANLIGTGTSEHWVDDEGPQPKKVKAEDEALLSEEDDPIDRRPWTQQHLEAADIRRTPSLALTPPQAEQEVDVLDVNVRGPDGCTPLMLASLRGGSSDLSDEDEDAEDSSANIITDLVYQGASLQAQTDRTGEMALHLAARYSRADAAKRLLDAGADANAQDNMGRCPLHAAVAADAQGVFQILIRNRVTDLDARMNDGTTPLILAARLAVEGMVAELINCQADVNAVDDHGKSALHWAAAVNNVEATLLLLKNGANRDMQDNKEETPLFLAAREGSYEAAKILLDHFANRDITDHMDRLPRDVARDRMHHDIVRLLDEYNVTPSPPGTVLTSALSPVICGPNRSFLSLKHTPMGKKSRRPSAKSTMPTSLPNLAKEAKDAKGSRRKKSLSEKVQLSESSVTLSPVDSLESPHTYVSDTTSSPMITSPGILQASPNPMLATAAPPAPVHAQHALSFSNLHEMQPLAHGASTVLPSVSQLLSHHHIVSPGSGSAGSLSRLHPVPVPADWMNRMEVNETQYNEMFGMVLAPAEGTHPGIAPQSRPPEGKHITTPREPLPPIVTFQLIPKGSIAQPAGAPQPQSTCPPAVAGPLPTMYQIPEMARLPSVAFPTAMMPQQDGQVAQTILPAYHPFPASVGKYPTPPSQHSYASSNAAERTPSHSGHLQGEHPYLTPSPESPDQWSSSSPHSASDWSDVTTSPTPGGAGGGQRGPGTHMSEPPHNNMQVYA

Structure (SMILES)	composite z-score [1]	composite z-score [2]	composite z-score [3]	composite z-score [4]	composite z-score [5]	composite z-score [6]	composite z-score [7]	z-score [8]	composite z-score [9]	composite z-score [10]
COc1ccc([Si](C)(C)[C@H]2[C@H](CCO)O[C@@]3(C(=O)N(Cc4ccccc4)c4ccc(N5CCOC5=O)cc43)[C@@H]2C)cc1	-0.226	0.0044	-0.126	0.522	0.591	0.872	0.828	-2.79 (inactive)	0.135	-0.226
COCCOC(=O)N1C(=O)[C@@]2(c3cc(C#CCNC(N)=O)ccc31)[C@H](c1ccc(O)cc1)N1[C@H](c3ccccc3)[C@H](c3ccccc3)OC(=O)[C@H]1[C@@H]2C(=O)N1CCN(c2ncccn2)CC1	-0.487	0.594	0.0762	0.661	0.629	1.19	1.1	-0.523 (inactive)	0.34	-0.218
COc1cc2c(cc1O)C(c1cccs1)N(Cc1sc3ccccc3c1Cl)CC2 (stereo not given)	-0.181	1.14	0.115	1.18	1.55	2.09	1.42	-0.19 (inactive)	1.11	3.57
CC(C)C(CO)N1C(=O)[C@@H]2[C@H]3C(=O)OCC=C[C@H]3OC23C=CCN(C(C)(C)C)C(=O)[C@@H]13 (stereo not given in full)	-0.0718	-0.141	-0.155	-0.724	-0.456	-0.807	-1.03	-0.221 (inactive)	-0.346	-0.128
CC(C)(C)OC(=O)CC[C@]1(C(=O)N2CCCCC2)COC(c2ccc(OCCCO)cc2)=N1	0.161	1.05	0.0159	1.2	1.6	1.35	1.15	-2.51 (inactive)	0.372	0.0373
NC(=O)NCC#Cc1ccc2c(c1)[C@]1(C(=O)N2)[C@H](C(=O)N2CCN(c3ncccn3)CC2)[C@H]2C(=O)O[C@H](c3ccccc3)[C@H](c3ccccc3)N2[C@@H]1c1ccc(OCCO)cc1	0.0085	0.0039	-0.0222	0.375	0.884	0.133	0.148	1.62 (inactive)	0.548	0.0659
COC(=O)[C@@]1(Cc2ccccc2)[C@H]2c3cc(C(=O)N(C)C)n(CCn4cc([N+](=O)[O-])nc4C)c3C[C@H]2CN1C(=O)c1ccccc1	0.0989	0.227	-0.045	0.861	1.23	0.204	1.2	-0.0393 (inactive)	0.928	-0.281
COCCOC(=O)N1C(=O)[C@@]2(c3cc(C#CCCO)ccc31)[C@H](C(=O)N1CCCCCCC1)[C@H]1C(=O)O[C@H](c3ccccc3)[C@H](c3ccccc3)N1[C@@H]2c1ccccc1OCCO	3.32	0.659	0.688	0.473	1.43	1.85	1.18	0.253 (inactive)	3.07	0.891
CC=CC(O)C1C=CC2C(=O)NC(=O)C2N1Nc1ccccn1 (stereo not given)	-0.293	0.205	-0.151	0.204	1.03	0.934	1.24	0.571 (inactive)	0.128	-0.0618
Cc1ccc([C@H]2C(C(=O)O)=C[C@@H](C(C)(C)C)N2S(=O)(=O)c2ccc(C)cc2)cc1	0.137	-0.0985	0.17	0.965	1.55	1.54	1.17	-2.04 (inactive)	0.734	0.235
C[C@@H]1ON(c2ccc(I)cc2)[C@H](c2ccc(OC(=O)OC(C)(C)C)cc2)[C@H]1C(=O)N1C(=O)OC[C@H]1Cc1ccccc1	-0.478	0.0988	-0.175	0.253	0.756	0.178	0.492	3.7 (inactive)	0.238	-0.0672
COCCOC(=O)N1C(=O)[C@@]2(c3cc(C#CCC(C(=O)OC)C(=O)OC)ccc31)[C@H](C(=O)NC[C@H](O)c1ccccc1)[C@H]1C(=O)O[C@H](c3ccccc3)[C@H](c3ccccc3)N1[C@@H]2c1ccc(OCCO)cc1	-0.341	0.0051	-0.113	0.245	0.917	0.161	1.23	0.856 (inactive)	0.5	-0.0994
CO[C@H]1O[C@H](CO)[C@@H](OC(=O)Nc2cccc(F)c2)[C@H](OC(=O)Nc2ccccc2-c2ccccc2)[C@H]1OC(=O)Nc1ccccc1-c1ccccc1	-0.24	0.368	0.0591	0.64	1.53	1.72	1.35	0.322 (inactive)	1.36	-0.247
CCCCCN1CC=CC23O[C@@H]4/C=C\CCC(C)OC(=O)C4[C@H]2C(=O)N(CCCCCCO)[C@@H]3C1=O (stereo not given in full)	-0.146	-0.355	-0.129	-0.248	-0.641	1.89	1.4	-0.0224 (inactive)	-0.183	-0.0994
CN(C)C(=O)[C@@]1(Cc2ccccc2)COC(c2ccc(OCCCO)cc2)=N1	0.862	-0.111	0.0412	-0.055	-0.266	1.81	0.61	-0.698 (inactive)	-0.341	0.217
COc1cc(CO)cc(I)c1O[C@H]1C=C(C(=O)NCCO)C[C@@H](NCC2CCCCC2)[C@@H]1O	-0.149	-0.422	-0.0506	0.542	0.481	0.579	0.652	-1.14 (inactive)	0.638	0.0505
COc1ccc(NC(=O)O[C@H]2[C@@H]3OC(=O)[C@H](Cc4cccc(Br)c4)C/C=C/C[C@@H](Cc4cccc(Br)c4)C(=O)O[C@H]3[C@@H](OC)O[C@@H]2CO)cc1	0.0355	1.4	0.0929	0.579	0.935	0.558	0.453	3.13 (inactive)	0.421	0.285
COc1ccc([Si](C)(C)[C@H]2[C@H](CCO)O[C@@]3(C(=O)N(Cc4ccc(N5C(=O)c6ccccc6Oc6ccccc65)cc4)c4ccccc43)[C@@H]2C)cc1	0.603	-0.352	-0.081	0.251	-0.389	0.0473	0.644	-3.69 (inactive)	-0.601	-0.284
CC(C)C[C@@H]1NC(=O)[C@@H]2C[C@H](C(=O)NCCCCCC[N+](C)(C)C)[C@H](c3cccc(OCCO)c3)N2C1=O	0.222	0.0263	-0.145	-0.289	0.114	1.06	1.18	2.84 (inactive)	-0.304	-0.126
C=C(CCCC)C(=O)CC[C@H](OC(=O)c1ccccc1-c1ccccc1C(=O)O)c1ccccc1OCCO	-0.0134	0.814	-0.149	0.76	-0.331	1.06	1.07	-1.42 (inactive)	-0.214	-0.249
[N-]=[N+]=NCc1ccccc1[C@@H]1OC(c2ccc(OCCCO)cc2)=N[C@]1(Cc1ccccc1)C(=O)NCCN1CCOCC1	0.32	0.0026	0.159	1.1	1.4	1.25	1.23	0.106 (inactive)	1.09	-0.126
O=C(CS)NCCCCCNC(=O)[C@@H]1C[C@@H]2C(=O)N[C@@H](Cc3ccccc3)C(=O)N2[C@@H]1c1cccc(OCCO)c1	-0.0315	0.692	-0.01	0.325	0.0566	1.43	1.39	0.057 (inactive)	0.0454	-0.277
O=C1O[C@H](c2ccccc2)[C@H](c2ccccc2)N2[C@H]1[C@@H](C(=O)N1CCCCCCC1)[C@]1(C(=O)Nc3ccc(C#CC4(O)CCCCCC4)cc31)[C@H]2c1ccc(O)cc1	3.63	1.42	0.807	0.822	1.36	1.36	1.2	-2.46 (inactive)	2.97	0.697
CO[C@H]1O[C@H](CO)[C@@H](OC(=O)CCc2ccccc2)[C@H](OC(=O)c2cc3ccccc3[nH]2)[C@H]1OC(=O)c1cc2ccccc2[nH]1	-0.262	0.489	-0.0321	0.72	1.15	1.21	1.02	-0.3 (inactive)	0.29	0.0596
CN1C(=O)C2C=CC(C(O)c3cc(C(F)(F)F)cc(C(F)(F)F)c3)N(Nc3ccccc3)C2C1=O (stereo not given)	-0.481	-0.229	-0.0656	0.05	0.245	0.862	1.25	0.715 (inactive)	-0.106	-0.0994
COc1ccc(CCNC(=O)[C@@]2(Cc3ccccc3I)c3ccccc3C(=O)N(Cc3ccccc3Cl)[C@H]2c2ccc(CO)cc2)cc1	0.696	0.348	0.189	0.0625	0.0077	1.8	1.22	-3.44 (inactive)	0.262	0.674
COC(=O)C(CC#Cc1ccc2c(c1)[C@]1(C(=O)N2)[C@H](C(=O)Nc2nc3ccccc3s2)[C@H]2C(=O)O[C@H](c3ccccc3)[C@H](c3ccccc3)N2[C@@H]1c1ccc(OCCO)cc1)C(=O)OC	0.156	0.444	-0.0036	1.05	1.4	1.87	1.24	1.9 (inactive)	0.846	-0.137
